Rows were chosen to be rich in hits. Some 5.7% of all compounds tested hit in one or more screens of this group.
JMJD2A Tudor inh: inhibitors of human JMJD2A Tudor domain; AlphaScreen JMJD2A-Tudor / H3K4me3 peptide binding; Potency, µM (titrated, usually from 114 µM), for the others: at the highest dose activity change, negative = inhibition, hits mostly inhibitors; actives 4.4% (n = 390,000); note: potency is the fitted concentration of half-maximal effect; % is set by controls: 0 for no effect and ±100 for the full control effect; nearly all actives have a fitted effect of over 50% in size
Target sequence (O75164 whole entry, looked up, the tested form may be a part): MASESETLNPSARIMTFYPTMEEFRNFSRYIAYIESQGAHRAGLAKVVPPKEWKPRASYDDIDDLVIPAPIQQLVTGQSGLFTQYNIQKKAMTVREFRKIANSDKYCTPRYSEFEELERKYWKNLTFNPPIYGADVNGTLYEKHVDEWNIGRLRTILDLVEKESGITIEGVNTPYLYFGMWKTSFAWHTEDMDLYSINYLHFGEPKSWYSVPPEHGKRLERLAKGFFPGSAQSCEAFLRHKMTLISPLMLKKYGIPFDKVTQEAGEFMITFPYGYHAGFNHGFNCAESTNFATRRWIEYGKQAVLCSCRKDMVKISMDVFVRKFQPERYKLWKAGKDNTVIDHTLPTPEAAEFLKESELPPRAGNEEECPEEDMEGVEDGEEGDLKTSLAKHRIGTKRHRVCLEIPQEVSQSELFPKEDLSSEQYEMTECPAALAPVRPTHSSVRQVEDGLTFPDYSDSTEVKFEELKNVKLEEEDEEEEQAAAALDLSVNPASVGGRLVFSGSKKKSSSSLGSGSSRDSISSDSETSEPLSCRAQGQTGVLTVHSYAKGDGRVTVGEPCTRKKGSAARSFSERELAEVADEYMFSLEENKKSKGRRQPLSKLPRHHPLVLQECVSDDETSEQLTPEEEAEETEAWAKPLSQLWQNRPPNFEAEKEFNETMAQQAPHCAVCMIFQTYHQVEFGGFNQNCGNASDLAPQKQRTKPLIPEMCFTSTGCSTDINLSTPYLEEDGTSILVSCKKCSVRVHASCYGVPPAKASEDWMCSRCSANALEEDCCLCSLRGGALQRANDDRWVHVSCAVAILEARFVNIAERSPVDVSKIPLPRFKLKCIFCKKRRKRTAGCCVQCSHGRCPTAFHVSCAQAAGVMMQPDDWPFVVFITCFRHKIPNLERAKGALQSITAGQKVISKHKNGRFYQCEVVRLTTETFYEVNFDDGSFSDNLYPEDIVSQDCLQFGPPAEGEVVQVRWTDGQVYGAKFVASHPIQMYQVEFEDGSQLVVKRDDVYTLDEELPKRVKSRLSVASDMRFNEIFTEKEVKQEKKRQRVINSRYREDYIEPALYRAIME
L3MBTL1 block: blocks human L3MBTL1; Q9Y468; AlphaScreen L3MBTL1–H3K9me1 peptide binding; Potency, µM (highest dose often 57.1 µM), for inactives: at the top dose activity, negative = inhibition, usual class: inhibitors; actives 0.66% (n = 230,000); AID 485360; note: potency is the fitted concentration of half-maximal effect; % is set by controls: 0 for no effect and ±100 for the full control effect; nearly all actives have a fitted effect of over 60% in size
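AlphaScreen assay: L3MBTL1 (50 nM final) was preincubated 30 min at room temperature with biotinylated H3(1-15)K9me1 peptide (75 nM final), then 30 min with library compounds; streptavidin donor and nickel chelate acceptor beads (10 ug/mL final) added, 30 min dark.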
HP1b binding inh: inhibitors of HP1-beta chromodomain binding to methylated histone tails; AlphaScreen HP1-beta / biotin-H3K9me3 peptide binding; Potency, µM (highest dose often 114 µM), without a hit: at the highest dose activity change, negative = inhibition, actives largely listed as inhibitors; actives 0.56% (n = 390,000); AID 540317; note: potency is the fitted concentration of half-maximal effect; nearly all actives have a fitted effect of over 70% in size
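AlphaScreen: HP1-beta (50 nM) preformed 30 min with biotin-H3(1-18)K9me3 peptide (50 nM) in PBS pH 7.4, 0.01% Tween-20. Compound added for 30 min at RT, then streptavidin donor/nickel chelate acceptor beads (10 ug/mL) for 30 min.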
JMJD2E inh: blocks human JMJD2E demethylase activity. B2RXH2. JMJD2E catalytic domain, FDH-coupled NADH fluorescence (FDH is formaldehyde dehydrogenase). Potency, µM (highest dose often 57.1 µM), for inactives: at the highest dose activity change, negative = inhibition, most hits filed as inhibitors. actives 1.6% (n = 230,000). AID 2147; active = well fitted inhibition curve with a large enough effect, not every such curve was filed as active; inconclusive = small, poorly fitted or top-dose-only effect, or another doubt; inactive = no such curve, though single readings can be large or run the other way;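 note: potency is the fitted concentration of half-maximal effect; 0% = wells with enzyme and -100% = buffer wells without enzyme; nearly all actives have a fitted effect of over 50% in size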
BAZ2B block: inhibitors of human BAZ2B bromodomain; Q9UIF8; AlphaScreen BAZ2B-H3K14Ac peptide displacement; Potency, µM (doses to about 114 µM), inactives show at the highest dose activity change, negative = inhibition, hits mostly inhibitors; actives 4.4% (n = 360,000); AID 504333; note: potency is the fitted concentration of half-maximal effect; % is set by controls: 0 for no effect and ±100 for the full control effect; nearly all actives have a fitted effect of over 60% in size
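AlphaScreen displacement: compounds (up to 110uM) incubated 30 min at room temperature with a preformed 50 nM BAZ2B/50 nM biotinylated H3K14Ac peptide complex in PBS pH 7.4 with Tween-20. Donor and acceptor beads at 10 ug/mL final added, 20 min light-protected before reading.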
PI5P4K alpha inh: blocks human PI5P4K alpha kinase activity; P48426; PI5P4Kalpha enzyme, ADP-Glo luminescence, 60 min; stronger effect = lower value; max response, %; actives 1.2% (n = 330,000); active = max response of -50% or lower; inconclusive = between -30% and -50%; inactive = -30% or higher; note: value at the top dose of about 77 µM; % is set by controls: 0 for no effect and ±100 for the full control effect
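Quantitative HTS of the MLSMR library against PI5P4Kalpha with substrate. ATP added last at 5 microM final; room temperature, 60 minutes. Remaining ATP depleted, ADP converted and read as luminescence.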
Active calls of the source: *; ? = inconclusive; . = no result given; [ ] = dose if it differs, or a comment. Unless noted, calls come from the whole dose curve; as a rule, active = well fitted inhibition curve with a large enough effect; inconclusive = small, poorly fitted or top-dose-only effect; inactive = no such curve, though single readings can be large or run the other way.

SMILES	JMJD2A Tudor inh	L3MBTL1 block	HP1b binding inh	JMJD2E inh	BAZ2B block	PI5P4K alpha inh
Cn1c(=O)cc(SCC(=O)N2CCN(C3CCCCC3)CC2)c2ccccc21	-20%	.	3%	.	.	7
CN(C)c1ccc2c(O)cc(=O)n(C)c2c1	-22%	-1%	23%	?	3%	.
COc1cc(OC)c2c(-c3ccccc3)cc(=O)oc2c1C(CCN1CCOCC1)c1ccc2c(c1)OCO2 (centres undefined)	32µM*	-14%	?	.	.	-2
Cc1ccccc1NC(=S)c1ccc2ccccc2n1	-14%	.	37%	.	10µM*	2
Cc1cc(C)cc(NC2=C(c3ccccc3)C(=O)c3ccccc32)c1	13µM*	.	?	.	13µM*	.
Cc1n[nH]c(=S)n1-c1ccc(Cl)cc1	2.5µM*	-2%	36%	?	-2%	1
CCN(C(=O)CN(C)S(=O)(=O)c1ccc2c(c1)n(C)c(=O)c(=O)n2C)c1cccc(C)c1	-10%	.	45%	.	6%	.
O=C1C=C(O)c2c(O)cccc2C1=O	.	.	.	6.3µM*	-8%	.
Cc1ccccc1NC(=O)CN1C(=O)S/C(=C\c2ccc(-c3cccc(C(=O)O)c3C)o2)C1=O	-16%[11.4 µM]	-2%	-34%	-6%	-36%	2
C=C(C)C(=O)Nc1ccc(OC(F)(F)C(F)F)c(NC(=O)C(=C)C)c1	79µM*	?	56µM*	-6%	45µM*	7
O=c1c2ccccc2sn1-c1cccc(Cl)c1	.	.	.	.	.	-101*
CCCCCNCc1cccn1C	-30%	.	6%	-4%	-37%	.
Cc1ccc(-c2nc(CS(=O)CC(=O)N3CCN(c4cccc(Cl)c4)CC3)c(C)o2)cc1 (centres undefined)	?	.	-16%	.	25µM*	.
COc1ccc2c(Cl)c(C(=O)N/N=C/c3ccc4c(c3)OCO4)sc2c1	-31%	-6%	-4%	?	-1%[57.1 µM]	-3
CC1(C)Oc2ccc3ccc(=O)oc3c2/C(=C/NNC(N)=S)C1=O	?	.	-24%	.	50µM*	-30
CC1CC(C)CN(C(=O)c2ccc(-c3ccc([N+](=O)[O-])cc3)o2)C1 (centres undefined)	45µM*	-13%	?	.	35µM*	-19
CCOCCCn1c(=S)[nH]c2ncccc2c1=O	22µM*	0%	55%	-2%	-13%	-6
Cc1ccc2c(c1)c(-c1csc(N)n1)c(C)n2C	?	.	?	.	?	-10
COc1cccc(-n2c(=O)c3c(C)c(C(=O)N(C)C)sc3n(Cc3ccc(F)cc3Cl)c2=O)c1	-20%	.	28%	.	4%	.
CCc1cccc(C)c1NC(=O)Cn1nnc(-c2nc(-c3ccccc3F)no2)c1N	-26%	.	44%	.	56µM*	.
CCCC(=O)NC(C)c1nc2ccccc2n1Cc1ccccc1 (centres undefined)	-3%	.	25%	.	-3%	.
CCOc1cc(N2CCOCC2)c(OCC)cc1NC(=O)C(C)C	-7%	.	2%	10%	-10%	3
CCC1(OC(=O)CN(C)C)C(=O)OCc2c1cc1n(c2=O)Cc2cc3c(N)cccc3nc2-1 (centres undefined)	16µM*	.	-10%	.	.	-2
Cc1ccc(-n2nc3cc(C)c(NC(=O)COc4ccccc4)cc3n2)cc1	-17%	.	37%	.	-2%	.
CN1C(=O)/C(=C/c2ccco2)SC1=Nc1ccc(N2CCOCC2)cc1	-25%	-1%	?	-1%	7.9µM*	-9
SMILES	JMJD2A Tudor inh	L3MBTL1 block	HP1b binding inh	JMJD2E inh	BAZ2B block	PI5P4K alpha inh
COc1cc(NS(=O)(=O)c2ccc([N+](=O)[O-])cc2)c2ncccc2c1	56µM*	.	.	.	.	.
COc1ccc(C2(N3CCN(c4cccc(C)c4C)CC3)C(=O)c3ccccc3C2=O)cc1	-21%	.	-12%	.	-16%	.
Cc1ccc(NS(=O)(=O)c2ccc3[nH]c4c(c3c2)CCCCC4)cc1	?	.	-19%	.	-31%[57.1 µM]	.
CCOC(=O)C1=C(C)N(CCCC(=O)O)C(=O)NC1c1cccs1 (centres undefined)	-3%	.	26%	.	.	-66*
CC1(c2ccc3c(c2)OCO3)NC(=O)N(CC(=O)c2ccc[nH]2)C1=O (centres undefined)	-19%	-2%	26%	.	-25%	-24
Cc1cccc(N2CCN(C(=O)Cn3c(-c4cccs4)cc4ccccc43)CC2)c1C	-23%	.	17%	.	-12%	.
Oc1ccc(Cl)cc1/C=N/c1nccs1	-18%	0%	23%	5%	?	.
Cc1ccc(NC(=O)c2oc3ccccc3c2NC(=O)c2cc3ccccc3o2)cc1	-8%	.	111%	.	25%	.
CN(c1ccc(Cl)cc1)c1cc(=O)n(C)c2ccccc12	24%	9%	77%	-7%	46%	-2
Cc1cc(N2C(=O)C(O)=C(C(=O)c3cc4ccccc4o3)C2c2cccc(Cl)c2)no1 (centres undefined)	?	.	-11%[57 µM]	.	-25%	-81*
Oc1ccc(N=Nc2cccc(Cl)c2)cc1C=Nc1ccc(N2CCOCC2)cc1	?	-2%	?	-6%	7.9µM*	-16
CCCCNc1c(-c2ccc(OC)c(SC3CCCCC3)c2)nc2cnccn12	?	-5%	27%	.	?	?
CCn1c(=O)c2sccc2n2c(CCCC(=O)N3CCN(c4ccc(OC)cc4)CC3)nnc12	-15%	.	11%	.	1%	.
CCC(C)C(NC(=O)OC(C)(C)C)C(=O)NC1COC2CC(n3cc(F)c(=O)[nH]c3=O)OC12 (centres undefined)	-14%	.	19%	.	.	.
COc1cccc(C(=O)c2sc(Nc3ccc(F)c(Cl)c3)nc2N)c1	-20%	.	13%	.	-9%	.
CCc1nc2ccc(C(=O)Nc3cccc(OCC(=O)N(C)C)c3)cn2c1N(C)C(=O)c1cccc(OC)c1	.	.	.	.	.	1
O=[N+]([O-])c1ccccc1NC(=S)N/N=C/c1ccc(O)c(O)c1	?	?	8.9µM*	25µM*	10µM*	-63*
COCCn1c(=S)[nH]c2cc(C(=O)N3CCc4ccccc4C3)ccc2c1=O	32µM*	.	4%	-4%	-17%	-14
Cc1ccc(C)c(-c2nc(Cn3c(=O)cc(-c4ccccc4)c4c(C)nn(C)c43)c(C)o2)c1	-5%	.	68%	.	-4%	.
O=C(c1ccc(OC2CCN(CCc3ccccc3)CC2)cc1)N1CCC(CO)CC1	-3%	.	30%	.	-3%	-1
CCC(Oc1ccc2c(c1)C(=O)CC(C)(C)O2)C(=O)NCCN1CCCCCC1 (centres undefined)	45µM*	-4%	?	?	?	1
CC(=O)c1c(C)nc(-c2ccc(Cl)cc2)nc1N	-17%	-10%	24%	?	79µM*	0
CCN(CC)S(=O)(=O)c1cc(-c2nnc(Nc3ccc(OC)c(C(N)=O)c3)c3ccccc23)ccc1C	-22%	.	17%	.	-15%	.
